# Bioassay records (PubChem)
# Shown are actives, neighbours in structure and some others; about 1% of the full set was active somewhere.
# L929 necroptosis: inhibitors of zVAD-triggered necroptosis, primary screen, L929 cells; L929 zVAD necroptosis rescue, ATP luminescence, 24 h; with zVAD 60 µM; viability rescue, % at 10 µM; 220,000 compounds, 0.38% hits;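 active = activation, scaled between plate controls, above about 75%, limit read from the data; inactive = activation under that limit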;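 also: 0% = zVAD with DMSO and 100% = DMSO alone without zVAD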
# S1P4 antagonist: S1P4 receptor antagonists, primary screen, cell-based. AID 1510, 2009. 220,000 compounds, 0.26% hits. inhibition, % at 4.98 µM. S1P4-expressing cells, antagonist mode, reporter read-out; in the data active = inhibition above about 29%;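 also: 0% = wells stimulated with agonist and 100% = vehicle wells without agonist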
# Target sequence (O95977 whole entry, looked up): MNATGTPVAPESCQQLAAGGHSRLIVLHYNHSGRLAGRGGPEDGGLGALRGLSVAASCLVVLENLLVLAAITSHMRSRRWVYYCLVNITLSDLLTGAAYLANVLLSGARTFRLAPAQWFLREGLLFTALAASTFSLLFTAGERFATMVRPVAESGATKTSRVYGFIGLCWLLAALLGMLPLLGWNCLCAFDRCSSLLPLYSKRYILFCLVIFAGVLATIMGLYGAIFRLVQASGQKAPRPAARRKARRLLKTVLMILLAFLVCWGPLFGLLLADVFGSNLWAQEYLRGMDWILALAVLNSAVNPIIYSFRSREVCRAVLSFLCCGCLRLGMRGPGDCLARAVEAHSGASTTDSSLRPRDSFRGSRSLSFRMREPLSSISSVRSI
# S1P4 agonist: S1P4 receptor agonists, primary screen, cell-based. 220,000 compounds, 0.35% hits. S1P4-expressing cell line, agonist reporter assay. activation, % at 4.98 µM. Sphingosine 1-phosphate receptor 4 (Homo sapiens), O95977; in the data active = activation above about 11%;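 also: 0% = DMSO vehicle and 100% = reference agonist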
# TNF necrop inh: inhibitors of TNF-alpha triggered necroptosis, primary screen, cell-based, Jurkat FADD-/-, single concentration | Jurkat FADD-/- TNF necroptosis rescue, ATP luminescence, 24 h; 0 = TNF only, 100 = no-TNF cells | activation (protection from cell death), % at 10 µM | 220,000 compounds, 0.068% hits | AID 463075, 2010;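 active = activation, meaning protection from cell death, of at least 50% relative to plate controls; inactive = activation below 50%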;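 also: necroptosis triggered by 40 ng/mL TNF-alpha added together with compound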
# Hsp70 activator: Hsp70 transcriptional activators, primary screen, cell-based, HeLa, Hsp70 promoter luciferase, luminescence, 10 µM; HeLa Hsp70 promoter luciferase reporter; scaled: vehicle 0, proteasome-inhibitor control 100%; activation, % at 10 µM; 200,000 compounds, 0.04% hits; AID 1203, 2008;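 active = activation above the mean across all tested compounds plus 3 SD, cutoff set per campaign, cut at about 5.5% in these data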;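 also: 100% = MG132 at 30 µM as the positive control and 0% = DMSO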
# HSV augment: enhancers of HSV replication in host cells, fold increase, host cell viability; HSV replication augmentation in cells; maximum fold increase; 220,000 compounds, 0.005% hits; in the data active = maximum fold increase above about 1.5; tested in PC3 cells
# zVAD necrop conf: inhibitors of zVAD-triggered necroptosis in L929, confirmation, L929 cells, duplicate runs; shares compounds with L929 necroptosis; L929 zVAD-induced necroptosis rescue, ATP luminescence, 24 h; activation (protection from necroptosis), % at 10 µM; 760 compounds, 16% hits; AID 463117, 2010;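 active = mean protection from necroptosis of at least 50% over duplicate tests; inactive = mean protection below 50%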;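 also: 0% = cells with zVAD alone and 100% = vehicle cells without zVAD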
# Numbers without * were called inactive; i = inactive; ? = inconclusive; . = no result given.
SMILES,L929 necroptosis,S1P4 antagonist,S1P4 agonist,TNF necrop inh,Hsp70 activator,HSV augment,zVAD necrop conf
CC1=NN(c2ccccc2)C(=O)/C1=C\c1cc(C)n(-c2ccccc2)c1C,87.8*,-18.8,-1.3,2.8,-0.3,i,2.3
Cc1ccc(NC(=S)NNC(=S)Nc2cccc(C(F)(F)F)c2)cc1,75.6*,-13.1,1.0,6.0,.,i,5.1
CC(C)c1ccc(NC(=O)N2CCc3ccccc3C2)cc1,75.8*,20.6,-0.1,3.9,-0.1,i,1.5
O=c1[nH]c(/C=C/c2cccc3ccccc23)nc2ccccc12,0.2,-3.6,-0.5,0.1,-0.3,i,.
N#CNc1nc(O)cc(=O)[nH]1,0.2,11.5,1.2,-0.2,.,i,.
O=C(CSc1ncccn1)N1CCN(S(=O)(=O)c2ccccc2)CC1,0.3,-0.2,0.8,-1.0,.,i,.
COc1ccc2nc(NC(=O)C3CCN(S(=O)(=O)c4cccnc4)CC3)sc2c1,88.0*,10.1,-1.0,0.0,-0.2,i,4.9
COC(=O)[C@H]1[C@@H](C)N(CCc2cc(OC)c(OC)c(OC)c2)C(=O)N[C@H]1c1ccccc1,.,.,.,.,.,i,.
O=[N+]([O-])c1ncn(Cc2ccccc2Cl)n1,87.9*,-19.4,1.1,83.2*,-0.6,i,19.6
COCCNC(=O)Cc1ccc(Br)cc1,0.8,6.1,-0.6,3.2,-0.2,i,.
O=C(COc1ccccc1)NC1CCSC1=O (stereo not drawn),2.7,1.0,0.8,0.3,0.2,i,.
[O-][n+]1c2c(nc3c1-c1ccccc1C3O)CCCC2 (stereo not drawn),-0.3,-20.6,2.4,-0.7,0.2,i,.
O=C(O)/C=C/C(=O)Nc1ccc(OC(F)(F)F)cc1Br,0.3,8.3,1.1,0.6,.,i,.
Cc1cccc(NC(=O)Nc2cc(C)cc(C)n2)c1,75.5*,-11.7,-2.1,-0.3,0.4,i,2.6
COc1ccc(C(=O)OCC(=O)NC(=O)NC(C)C)cc1OC,77.1*,-21.8,1.8,-0.1,-0.1,i,1.5
CCOc1ccc2nc(NC(=O)C3CCN(S(=O)(=O)c4cnc[nH]4)CC3)sc2c1,83.2*,-25.2,-1.6,-0.1,-0.2,i,10.4
CCOCCCn1c(=NC(C)=O)c(C(=O)OCC)cc2c(=O)n3ccccc3nc21,-0.3,3.1,8.2,-0.5,0.2,i,.
CC(C)NC(=O)C(=O)NCCCN1CCOCC1,-0.8,8.9,-1.6,-0.4,-0.2,i,.
N=C1SCC(=O)N1c1ncc(Cc2ccc(F)cc2)s1,0.7,6.4,3.3,1.6,0.1,i,.
CCCN1C(=O)/C(=C/c2ccc(C)s2)NC1=S,91.7*,3.1,0.6,29.8,-0.2,i,86.5*
Cc1cc(-c2n[nH]c(=S)n2/N=C/C(Cl)=C/c2ccccc2)n[nH]1,83.2*,-8.0,-0.3,-3.9,-0.2,i,2.2
Cc1nc2ccc([N+](=O)[O-])cc2nc1C,-1.3,-13.5,0.0,0.1,-0.2,i,.
Cc1ccc(NC(=O)C(=Cc2ccc(C(=O)O)cc2)C(=O)Nc2ccc(C)cc2C)c(C)c1,84.9*,-6.4,1.6,-0.5,.,i,40.3
O=c1nc2cccc3c2=c(/c1=C(\O)c1ccccc1)c1ccccc1c3=O,79.7*,-4.8,-1.0,2.6,0.1,i,0.5
CCSc1nnc(NC(=O)c2ccccc2C)s1,1.5,1.3,1.2,0.6,0.1,i,.
SMILES,L929 necroptosis,S1P4 antagonist,S1P4 agonist,TNF necrop inh,Hsp70 activator,HSV augment,zVAD necrop conf
C=CCOC(=O)C1=C(C)NC(SCC(=O)Nc2nccs2)=C(C#N)C1c1ccc(Cl)cc1 (stereo not drawn),0.7,-9.5,0.5,2.1,-0.2,?,.
COc1ccc(C(=O)OCC(=O)NC(=O)NC2CCCC2)c(O)c1,77.5*,-3.4,0.8,1.5,-0.5,i,10.2
Cc1c(C(=O)NCCSCc2cccc(C(F)(F)F)c2)cnn1-c1ccc(Cl)cc1,0.5,15.2,0.6,-2.2,.,i,.
O=[N+]([O-])c1ccc(/C=N/Nc2ncc(-c3ccccc3)cn2)cc1,78.5*,-13.1,0.6,1.4,-0.5,i,1.8
CCOC(=O)C1=C(C(F)(F)F)Nc2ncnn2C1c1ccc(OC)c(OC)c1OC (stereo not drawn),0.2,-12.1,3.1,1.7,-0.2,i,.
O=C(Nc1ccc(-c2csc(Nc3ccccc3)n2)cc1)c1cccc(C(F)(F)F)c1,60.0,.,.,6.4,.,i,.
O=C(NCCCn1ccnc1)c1nn2c(C(F)(F)F)cc(-c3ccccc3)nc2c1Cl,-0.4,15.5,-1.0,-1.5,0.3,i,.
COc1ccccc1Nc1nc(-c2ccccc2O)nc2ccccc12,75.9*,-10.7,1.6,2.1,-0.3,i,-0.5
O=C(/C=C/c1cccc(F)c1)Nc1nccs1,87.8*,-19.0,0.8,30.8,0.2,i,76.4*
S=c1[nH]nc(-c2ccco2)n1/N=C/C(Cl)=C/c1ccccc1,77.5*,-4.8,-1.4,-8.9,.,i,3.5
COc1cc(/C=N/Nc2nc3ccccc3[nH]2)cc(OC)c1O,86.7*,-20.5,0.2,15.9,-0.5,i,2.9
C=CCc1cc(OC)ccc1OCCN(C)Cc1ccccc1,0.9,3.4,-3.0,1.2,-0.1,i,.
CCC(=O)Nc1ccc2c(c1)ncn2-c1ccccc1C,0.8,10.4,0.0,1.4,0.1,i,.
CCOC(=O)c1sc(NC(=O)C(C)Sc2nnc(N)s2)nc1C (stereo not drawn),77.8*,-4.7,5.2,1.1,0.0,i,1.9
CCC(=O)Nc1ccc2c(c1)ncn2-c1ccc(C)cc1,84.2*,11.2,-0.1,2.5,0.1,i,36.0
COc1cc(NC(=O)c2cccnc2Sc2ccc(C)c(C)c2)cc(OC)c1OC,8.1,-13.6,0.2,1.5,-0.3,i,.
Cc1ccc(/C(O)=C/c2nc3ccccc3oc2=O)cc1,77.3*,1.5,2.0,16.9,.,i,1.1
O=C(NCCN1CCCC1)c1ccc2c(=O)n(CCc3ccccc3)c(=O)[nH]c2c1,91.0*,-17.6,1.3,-1.7,-0.3,i,6.3
Cc1cc(C(=O)COC(=O)CCc2nc3ccccc3c(=O)[nH]2)c(C)n1CC1CCCO1 (stereo not drawn),0.4,-6.5,1.5,1.1,.,i,.
Cc1nnc(SCC(=O)NC23CC4CC(CC(C4)C2)C3)s1,0.6,-5.4,-0.2,0.9,-0.5,i,.
